According to the supplement of paper PMC8728848:
The entries come from a sample that favours the strongest signals as a whole.

How the values were obtained:
Assay in all cases: glycan array binding signal (z-score within array); higher = stronger binding
Conditions in all cases: glycan notation: IUPAC condensed, linker removed
[1] = biological target: Fuc(a1-2)Gal(b1-3)GlcNAc
How it was run: (§1)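 Glycan array binding is given as a within-array Z-score, which can be read as non-binding when negative. The arrays, 3228 of them, came from the Consortium for Functional Glycomics database and were retained only where the protein sequence was available. Z-scores were averaged across arrays of the same protein sequence at different concentrations or buffers and across linkers.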

[2] = biological target: Fuc(a1-2)Gal(b1-3)GlcNAc(b1-3)Gal(b1-4)Glc
How it was run: as §1

[3] = biological target: Fuc(a1-2)Gal(b1-3)[Fuc(a1-4)]GlcNAc
How it was run: as §1

[4] = biological target: Fuc(a1-2)Gal(b1-4)GlcNAc(b1-2)Man(a1-3)[Fuc(a1-2)Gal(b1-4)GlcNAc(b1-2)Man(a1-6)]Man(b1-4)GlcNAc(b1-4)GlcNAc
How it was run: as §1

[5] = biological target: Fuc(a1-2)Gal(b1-4)[Fuc(a1-3)]GlcNAc
How it was run: as §1

[6] = biological target: Fuc(a1-2)[GalNAc(a1-3)]Gal(b1-3)GlcNAc
How it was run: as §1

[7] = biological target: Gal(a1-3)Gal(b1-3)[Fuc(a1-4)]GlcNAc(b1-2)Man(a1-3)[Gal(a1-3)Gal(b1-3)[Fuc(a1-4)]GlcNAc(b1-2)Man(a1-6)]Man(b1-4)GlcNAc(b1-4)GlcNAc
How it was run: as §1

[8] = biological target: Gal(a1-3)Gal(b1-4)[Fuc(a1-3)]GlcNAc
How it was run: as §1

[9] = biological target: Gal(a1-4)Gal(b1-4)GlcNAc(b1-2)Man(a1-3)[Gal(a1-4)Gal(b1-4)GlcNAc(b1-2)Man(a1-6)]Man(b1-4)GlcNAc(b1-4)GlcNAc
How it was run: as §1

[10] = biological target: Gal(b1-2)Gal
How it was run: as §1

[11] = biological target: Gal(b1-3)GalNAc(b1-4)[Neu5Ac(a2-3)]Gal(b1-4)Glc
How it was run: as §1

[12] = biological target: Gal(b1-3)GlcNAc(b1-3)Gal(b1-4)Glc
How it was run: as §1

[13] = biological target: Gal(b1-3)GlcNAc(b1-3)Gal(b1-4)[Fuc(a1-3)]GlcNAc(b1-6)[Gal(b1-3)GlcNAc(b1-3)]Gal(b1-4)Glc
How it was run: as §1

[14] = biological target: Gal(b1-3)[Fuc(a1-4)]GlcNAc
How it was run: as §1

[15] = biological target: Gal(b1-3)[Fuc(a1-4)]GlcNAc(b1-2)Man(a1-3)[Gal(b1-3)[Fuc(a1-4)]GlcNAc(b1-2)Man(a1-6)]Man(b1-4)GlcNAc(b1-4)GlcNAc
How it was run: as §1

[16] = biological target: Gal(b1-3)[Fuc(a1-4)]GlcNAc(b1-2)Man(a1-3)[Gal(b1-3)[Fuc(a1-4)]GlcNAc(b1-2)Man(a1-6)]Man(b1-4)GlcNAc(b1-4)[Fuc(a1-6)]GlcNAc
How it was run: as §1

[17] = biological target: Gal(b1-4)GlcNAc(b1-2)Man(a1-3)[Gal(b1-4)GlcNAc(b1-2)Man(a1-6)]Man(b1-4)GlcNAc(b1-4)GlcNAc
How it was run: as §1

[18] = biological target: GalNAc(b1-4)GlcNAc(b1-2)Man(a1-3)[GalNAc(b1-4)GlcNAc(b1-2)Man(a1-6)]Man(b1-4)GlcNAc(b1-4)GlcNAc
How it was run: as §1

[19] = biological target: GlcNAc(b1-3)Gal(b1-4)GlcNAc(b1-3)Gal(b1-4)GlcNAc
How it was run: as §1

[20] = biological target: Kdn(a2-3)Gal(b1-4)Glc
How it was run: as §1

[21] = biological target: Man(a1-2)Man(a1-2)Man(a1-6)[Man(a1-3)]Man
How it was run: as §1

[22] = biological target: Neu5Ac(a2-3)Gal(b1-3)GlcNAc6S
How it was run: as §1

[23] = biological target: Neu5Ac(a2-3)Gal(b1-3)[Fuc(a1-4)]GlcNAc(b1-3)Gal(b1-4)[Fuc(a1-3)]GlcNAc
How it was run: as §1

[24] = biological target: Neu5Ac(a2-3)Gal(b1-4)GlcNAc(b1-3)Gal(b1-4)GlcNAc
How it was run: as §1

[25] = biological target: Neu5Ac(a2-6)Gal(b1-4)GlcNAc(b1-3)Gal(b1-4)GlcNAc(b1-3)Gal(b1-4)GlcNAc
How it was run: as §1

[26] = biological target: Neu5Ac(a2-6)GalNAc
How it was run: as §1

[27] = biological target: Neu5Ac9Ac(a2-3)Gal(b1-4)GlcNAc
How it was run: as §1

[28] = biological target: Fuc(a1-2)Gal(b1-4)Glc
How it was run: as §1

[29] = biological target: Fuc(a1-2)Gal(b1-4)GlcNAc
How it was run: as §1

[30] = biological target: Fuc(a1-2)Gal(b1-4)GlcNAc(b1-3)Gal(b1-4)GlcNAc
How it was run: as §1

[31] = biological target: Fuc(a1-2)Gal(b1-4)GlcNAc(b1-3)[Fuc(a1-3)[Gal(b1-4)]GlcNAc(b1-6)]Gal(b1-4)Glc
How it was run: as §1

[32] = biological target: Fuc(a1-2)Gal(b1-4)[Fuc(a1-3)]GlcNAc(b1-3)Gal(b1-4)[Fuc(a1-3)]GlcNAc(b1-3)Gal(b1-4)[Fuc(a1-3)]GlcNAc
How it was run: as §1

[33] = biological target: Fuc(a1-2)[Gal(a1-3)]Gal(b1-4)[Fuc(a1-3)]Glc
How it was run: as §1

[34] = biological target: Fuc(a1-2)[Gal(a1-3)]Gal(b1-4)[Fuc(a1-3)]GlcNAc
How it was run: as §1

[35] = biological target: Fuc(a1-2)[GalNAc(a1-3)]Gal(b1-3)GlcNAc(b1-6)GalNAc
How it was run: as §1

[36] = biological target: Fuc(a1-2)[GalNAc(a1-3)]Gal(b1-4)GlcNAc
How it was run: as §1

[37] = biological target: Fuc(a1-2)[GalNAc(a1-3)]Gal(b1-4)GlcNAc(b1-2)Man(a1-3)[Fuc(a1-2)[GalNAc(a1-3)]Gal(b1-4)GlcNAc(b1-2)Man(a1-6)]Man(b1-4)GlcNAc(b1-4)GlcNAc
How it was run: as §1

[38] = biological target: Fuc(a1-3)[Gal(b1-4)]GlcNAc(b1-2)Man(a1-3)[Fuc(a1-3)[Gal(b1-4)]GlcNAc(b1-2)Man(a1-6)]Man(b1-4)GlcNAc(b1-4)[Fuc(a1-6)]GlcNAc
How it was run: as §1

[39] = biological target: Gal(a1-3)Gal(b1-3)GlcNAc(b1-2)Man
How it was run: as §1

[40] = biological target: Gal(b1-3)GlcNAc(a1-3)Gal(b1-4)GlcNAc
How it was run: as §1

[41] = biological target: Gal(b1-3)GlcNAc(b1-2)Man
How it was run: as §1

[42] = biological target: Gal(b1-3)[Neu5Ac(a2-6)]GlcNAc(b1-4)Gal(b1-4)Glc
How it was run: as §1

[43] = biological target: Gal(b1-4)GlcNAc(b1-3)GalNAc
How it was run: as §1

[44] = biological target: Gal3S6S(b1-4)GlcNAc
How it was run: as §1

[45] = biological target: Gal6S(b1-3)GlcNAc
How it was run: as §1

[46] = biological target: Gal6S(b1-4)Glc
How it was run: as §1

[47] = biological target: GalNAc(b1-3)GalNAc
How it was run: as §1

[48] = biological target: Glc(b1-4)Glc
How it was run: as §1

[49] = biological target: GlcA(b1-3)GlcNAc
How it was run: as §1

[50] = biological target: GlcNAc(a1-4)Gal(b1-3)GlcNAc
How it was run: as §1

[51] = biological target: GlcNAc(b1-3)Gal(b1-4)GlcNAc(b1-3)Gal(b1-4)GlcNAc(b1-2)Man(a1-3)[GlcNAc(b1-3)Gal(b1-4)GlcNAc(b1-3)Gal(b1-4)GlcNAc(b1-2)Man(a1-6)]Man(b1-4)GlcNAc(b1-4)[Fuc(a1-6)]GlcNAc
How it was run: as §1

[52] = biological target: GlcNAc(b1-3)Gal(b1-4)GlcNAc(b1-3)Gal(b1-4)GlcNAc(b1-3)Gal(b1-4)GlcNAc(b1-3)Gal(b1-4)GlcNAc(b1-2)Man(a1-3)[GlcNAc(b1-3)Gal(b1-4)GlcNAc(b1-3)Gal(b1-4)GlcNAc(b1-3)Gal(b1-4)GlcNAc(b1-3)Gal(b1-4)GlcNAc(b1-2)Man(a1-6)]Man(b1-4)GlcNAc(b1-4)[Fuc(a1-6)]GlcNAc
How it was run: as §1

[53] = biological target: Kdn(a2-3)Gal(b1-3)GlcNAc
How it was run: as §1

[54] = biological target: Neu5Ac(a2-3)Gal(b1-3)GalNAc
How it was run: as §1

B1: SLP (Clostridium difficile), Q183M8 (protein)
chain: MATTGTQGYTVVKNDWKKAVKQLQDGLKDNSIGKITVSFNDGVVGEVAPKSANKKADRDAAAEKLYNLVNTQLDKLGDGDYVDFSVDYNLENKIITNQADAEAIVTKLNSLNEKTLIDIATKDTFGMVSKTQDSEGKNVAATKALKVKDVATFGLKSGGSEDTGYVVEMKAGAVEDKYGKVGDSTAGIAINLPSTGLEYAGKGTTIDFNKTLKVDVTGGSTPSAVAVSGFVTKDDTDLAKSGTINVRVINAKEESIDIDASSYTSAENLAKRYVFDPDEISEAYKAIVALQNDGIESNLVQLVNGKYQVIFYPEGKRLETKSLEHHHHHH
glycan array binding signal (z-score) [1]: -0.17
glycan array binding signal (z-score) [2]: 3.53
glycan array binding signal (z-score) [3]: -0.18
glycan array binding signal (z-score) [4]: 3.46
glycan array binding signal (z-score) [5]: -0.174
glycan array binding signal (z-score) [6]: -0.175
glycan array binding signal (z-score) [7]: 12.1
glycan array binding signal (z-score) [8]: -0.186
glycan array binding signal (z-score) [9]: 0.537
glycan array binding signal (z-score) [10]: -0.185
glycan array binding signal (z-score) [11]: -0.141
glycan array binding signal (z-score) [12]: 3.65
glycan array binding signal (z-score) [13]: -0.152
glycan array binding signal (z-score) [14]: -0.182
glycan array binding signal (z-score) [15]: 7.99
glycan array binding signal (z-score) [16]: 5.55
glycan array binding signal (z-score) [17]: -0.173
glycan array binding signal (z-score) [18]: 6.19
glycan array binding signal (z-score) [19]: -0.209
glycan array binding signal (z-score) [20]: -0.2
glycan array binding signal (z-score) [21]: -0.17
glycan array binding signal (z-score) [22]: -0.167
glycan array binding signal (z-score) [23]: -0.057
glycan array binding signal (z-score) [24]: -0.18
glycan array binding signal (z-score) [25]: -0.187
glycan array binding signal (z-score) [26]: -0.177
glycan array binding signal (z-score) [27]: -0.188

B2: CBM40 CPF071 (Clostridium perfringens) (protein)
chain: MAHHHHHHVGTGSNDDDDKSPDPMLSSLGEYKDINLESSNASNITYDLEKYKNLDEGTIVVRFNSKDSKIQSLLGISNSKTKNGYFNFYVTNSRVGFELRNQKNEGNTQNGTENLVHMYKDVALNDGDNTVALKIEKNKGYKLFLNGKMIKEVKDTNTKFLNNIENLDSAFIGKTNRYGQSNEYNFKGNIGFMNIYNEPLGDDYLLSKTGETK
glycan array binding signal (z-score) [1]: -0.384
glycan array binding signal (z-score) [28]: -0.55
glycan array binding signal (z-score) [29]: -0.027
glycan array binding signal (z-score) [4]: -0.22
glycan array binding signal (z-score) [30]: 0.231
glycan array binding signal (z-score) [31]: 2.74
glycan array binding signal (z-score) [5]: 0.074
glycan array binding signal (z-score) [32]: 0.635
glycan array binding signal (z-score) [33]: -0.299
glycan array binding signal (z-score) [34]: -0.541
glycan array binding signal (z-score) [35]: 0.171
glycan array binding signal (z-score) [36]: -0.116
glycan array binding signal (z-score) [37]: -0.216
glycan array binding signal (z-score) [38]: -0.443
glycan array binding signal (z-score) [39]: 0.599
glycan array binding signal (z-score) [40]: -0.517
glycan array binding signal (z-score) [41]: -0.631
glycan array binding signal (z-score) [42]: -0.087
glycan array binding signal (z-score) [43]: -0.419
glycan array binding signal (z-score) [44]: -0.144
glycan array binding signal (z-score) [45]: -0.48
glycan array binding signal (z-score) [46]: -0.246
glycan array binding signal (z-score) [47]: 0.09
glycan array binding signal (z-score) [48]: 2.37
glycan array binding signal (z-score) [49]: 0.262
glycan array binding signal (z-score) [50]: -0.341
glycan array binding signal (z-score) [51]: -0.411
glycan array binding signal (z-score) [52]: -0.108
glycan array binding signal (z-score) [53]: -0.464
glycan array binding signal (z-score) [54]: -0.019
